Results taken from the supplement of paper PMC11732987, “Enantioselective OTUD7B fragment discovery through chemoproteomics screening and high-throughput optimisation” (Communications Chemistry, 2025).

Legend:
Experiment in all cases: log2 ratio of Biotin-Ahx-Ub-VS probe labelling (fragment/DMSO); higher = less target engagement (more negative = stronger competition), active = hit call of the paper (q ≤ 0.05, log2 ratio ≤ -1)
Settings in all cases: compound concentration: 200 uM; treatment time: 3 h
OTUD6B = biological target: T1, OTUD6B (UniProt Q8N6M0)
T1 sequence (whole entry): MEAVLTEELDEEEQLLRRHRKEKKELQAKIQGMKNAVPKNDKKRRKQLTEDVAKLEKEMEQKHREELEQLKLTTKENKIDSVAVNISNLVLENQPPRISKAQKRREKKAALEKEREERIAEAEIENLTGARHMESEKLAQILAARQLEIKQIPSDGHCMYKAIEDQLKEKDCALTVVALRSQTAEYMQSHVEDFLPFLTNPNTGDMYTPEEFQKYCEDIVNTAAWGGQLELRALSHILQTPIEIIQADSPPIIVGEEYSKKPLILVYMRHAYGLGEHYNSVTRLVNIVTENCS
Method in brief: (§1)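 HEK293T lysate (495 µg per sample, in Tris/CHAPS/IGEPAL buffer with protease inhibitors) was exposed in triplicate for 3 h to fragment at 200 µM or to vehicle, then to Biotin-Ahx-Ub-VS at 0.5 µM final for 1 h. Labelled DUBs were enriched on NeutrAvidin, digested with LysC and trypsin, and analysed by diaPASEF LC-MS/MS. Spectronaut label-free quantities were normalised to the global median, and values are average log2 ratios of fragment over vehicle from an unpaired t-test. Only proteins with ≥2 unique peptides were used.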

OTUD7B = biological target: T2, OTUD7B (UniProt Q6GQQ9)
T2 sequence (whole entry): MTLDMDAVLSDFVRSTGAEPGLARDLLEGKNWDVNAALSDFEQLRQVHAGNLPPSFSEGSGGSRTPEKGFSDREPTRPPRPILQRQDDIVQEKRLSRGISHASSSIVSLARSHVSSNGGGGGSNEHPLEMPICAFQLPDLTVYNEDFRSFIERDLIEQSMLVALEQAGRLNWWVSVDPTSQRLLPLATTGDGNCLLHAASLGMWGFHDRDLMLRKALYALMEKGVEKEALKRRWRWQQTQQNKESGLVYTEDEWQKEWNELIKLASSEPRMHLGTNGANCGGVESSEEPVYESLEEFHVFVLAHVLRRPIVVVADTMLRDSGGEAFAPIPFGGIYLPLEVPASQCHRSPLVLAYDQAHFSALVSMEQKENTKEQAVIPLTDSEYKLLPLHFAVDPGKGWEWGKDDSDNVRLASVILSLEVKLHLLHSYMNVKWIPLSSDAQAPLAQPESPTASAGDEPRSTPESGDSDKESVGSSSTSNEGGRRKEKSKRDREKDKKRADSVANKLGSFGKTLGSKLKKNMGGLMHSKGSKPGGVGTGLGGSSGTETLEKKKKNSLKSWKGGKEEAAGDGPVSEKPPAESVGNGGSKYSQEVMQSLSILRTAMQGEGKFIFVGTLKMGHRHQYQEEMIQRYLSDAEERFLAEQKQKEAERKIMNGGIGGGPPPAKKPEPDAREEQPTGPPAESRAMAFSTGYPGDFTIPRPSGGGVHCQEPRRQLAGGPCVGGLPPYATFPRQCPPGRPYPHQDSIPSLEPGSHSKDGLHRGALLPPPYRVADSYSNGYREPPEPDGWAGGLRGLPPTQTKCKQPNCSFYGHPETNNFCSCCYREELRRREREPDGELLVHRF
Method in brief: as §1

PRPF8 = PRPF8 (UniProt Q6P2Q9)
Method in brief: as §1

PSMD7 = biological target: T3, PSMD7 (UniProt P51665)
T3 sequence (whole entry): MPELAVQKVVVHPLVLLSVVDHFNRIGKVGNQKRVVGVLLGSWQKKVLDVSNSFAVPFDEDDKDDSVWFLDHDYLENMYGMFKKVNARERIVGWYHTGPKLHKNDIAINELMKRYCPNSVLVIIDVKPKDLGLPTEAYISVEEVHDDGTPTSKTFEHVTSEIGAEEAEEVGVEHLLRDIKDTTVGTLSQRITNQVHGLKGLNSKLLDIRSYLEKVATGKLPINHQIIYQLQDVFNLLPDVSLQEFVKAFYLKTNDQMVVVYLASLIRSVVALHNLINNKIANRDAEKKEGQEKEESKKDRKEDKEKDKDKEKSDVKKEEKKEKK
Method in brief: as §1

UCHL1 = UCHL1 (UniProt P09936)
Chain of UCHL1 (P09936 whole entry, looked up): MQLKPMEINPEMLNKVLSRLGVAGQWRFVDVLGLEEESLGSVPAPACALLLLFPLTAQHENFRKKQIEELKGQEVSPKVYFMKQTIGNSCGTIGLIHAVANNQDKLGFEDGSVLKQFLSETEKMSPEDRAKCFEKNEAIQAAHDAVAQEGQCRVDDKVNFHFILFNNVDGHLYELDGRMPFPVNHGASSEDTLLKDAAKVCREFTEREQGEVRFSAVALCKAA
Method in brief: as §1

UCHL3 = biological target: T4, UCHL3 (UniProt P15374)
T4 sequence (whole entry): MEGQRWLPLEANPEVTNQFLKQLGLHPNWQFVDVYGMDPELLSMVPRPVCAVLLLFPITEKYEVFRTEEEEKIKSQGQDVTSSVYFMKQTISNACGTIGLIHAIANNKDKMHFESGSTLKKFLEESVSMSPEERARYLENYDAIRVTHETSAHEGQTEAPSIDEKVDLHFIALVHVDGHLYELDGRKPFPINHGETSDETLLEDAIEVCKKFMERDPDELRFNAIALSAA
Method in brief: as §1

UCHL5 = biological target: T5, UCHL5 (UniProt Q9Y5K5)
T5 sequence (whole entry): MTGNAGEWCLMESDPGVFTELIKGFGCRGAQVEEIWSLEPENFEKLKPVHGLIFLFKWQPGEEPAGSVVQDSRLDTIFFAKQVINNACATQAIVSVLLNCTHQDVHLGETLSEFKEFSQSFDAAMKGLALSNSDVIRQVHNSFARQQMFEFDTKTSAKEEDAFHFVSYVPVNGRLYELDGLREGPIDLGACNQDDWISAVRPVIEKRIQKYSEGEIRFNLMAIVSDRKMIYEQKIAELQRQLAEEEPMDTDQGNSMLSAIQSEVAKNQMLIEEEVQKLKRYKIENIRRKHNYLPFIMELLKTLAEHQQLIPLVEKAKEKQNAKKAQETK
Method in brief: as §1

USP10 = USP10 (UniProt Q14694)
Chain of USP10 (Q14694 whole entry): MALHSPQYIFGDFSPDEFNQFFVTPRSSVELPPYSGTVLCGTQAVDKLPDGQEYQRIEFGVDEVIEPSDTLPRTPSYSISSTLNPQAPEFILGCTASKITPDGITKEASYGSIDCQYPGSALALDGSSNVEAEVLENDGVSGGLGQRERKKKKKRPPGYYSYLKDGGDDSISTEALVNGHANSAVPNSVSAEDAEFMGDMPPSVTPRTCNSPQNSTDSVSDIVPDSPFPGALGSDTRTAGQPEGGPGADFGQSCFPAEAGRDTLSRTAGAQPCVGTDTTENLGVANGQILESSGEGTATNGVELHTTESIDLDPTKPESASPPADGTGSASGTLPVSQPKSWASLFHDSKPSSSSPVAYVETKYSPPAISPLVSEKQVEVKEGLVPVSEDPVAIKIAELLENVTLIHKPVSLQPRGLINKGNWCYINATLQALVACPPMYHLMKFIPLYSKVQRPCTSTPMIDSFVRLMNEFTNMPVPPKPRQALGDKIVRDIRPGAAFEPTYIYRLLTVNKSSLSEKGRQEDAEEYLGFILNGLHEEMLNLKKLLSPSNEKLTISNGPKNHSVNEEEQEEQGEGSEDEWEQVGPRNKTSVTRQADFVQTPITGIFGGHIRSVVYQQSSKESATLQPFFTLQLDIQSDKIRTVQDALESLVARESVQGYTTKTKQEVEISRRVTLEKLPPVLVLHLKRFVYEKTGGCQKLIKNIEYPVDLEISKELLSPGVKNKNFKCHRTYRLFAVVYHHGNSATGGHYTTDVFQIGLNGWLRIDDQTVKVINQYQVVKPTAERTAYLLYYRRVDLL
Method in brief: as §1

USP15 = biological target: T6, USP15 (UniProt Q9Y4E8)
T6 sequence (whole entry): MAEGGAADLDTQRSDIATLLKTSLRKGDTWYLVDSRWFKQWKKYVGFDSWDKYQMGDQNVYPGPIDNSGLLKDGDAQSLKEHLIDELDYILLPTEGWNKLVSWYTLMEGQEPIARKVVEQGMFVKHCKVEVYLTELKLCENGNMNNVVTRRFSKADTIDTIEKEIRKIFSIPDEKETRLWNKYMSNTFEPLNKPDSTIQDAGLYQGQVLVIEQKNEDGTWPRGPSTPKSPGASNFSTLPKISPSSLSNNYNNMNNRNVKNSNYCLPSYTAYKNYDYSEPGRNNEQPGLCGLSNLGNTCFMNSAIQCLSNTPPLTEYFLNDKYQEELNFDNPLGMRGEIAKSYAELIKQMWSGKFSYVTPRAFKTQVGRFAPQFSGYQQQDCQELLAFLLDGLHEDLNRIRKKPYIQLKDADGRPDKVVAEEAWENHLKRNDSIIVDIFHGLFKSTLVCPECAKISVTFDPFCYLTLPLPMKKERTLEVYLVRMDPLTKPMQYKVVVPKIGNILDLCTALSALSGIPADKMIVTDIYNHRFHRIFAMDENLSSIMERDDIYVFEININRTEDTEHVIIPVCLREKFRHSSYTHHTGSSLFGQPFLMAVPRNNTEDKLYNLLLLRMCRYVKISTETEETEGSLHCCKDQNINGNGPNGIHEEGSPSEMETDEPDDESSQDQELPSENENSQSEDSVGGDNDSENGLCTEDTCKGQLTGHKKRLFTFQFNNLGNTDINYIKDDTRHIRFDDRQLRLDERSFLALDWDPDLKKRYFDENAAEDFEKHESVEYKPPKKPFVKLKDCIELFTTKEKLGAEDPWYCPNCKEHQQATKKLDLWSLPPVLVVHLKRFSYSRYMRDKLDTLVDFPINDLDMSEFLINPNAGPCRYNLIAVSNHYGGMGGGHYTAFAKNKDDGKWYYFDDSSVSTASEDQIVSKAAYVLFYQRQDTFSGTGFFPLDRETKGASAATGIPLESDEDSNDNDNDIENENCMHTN
Method in brief: as §1

USP16 = USP16 (UniProt Q9Y5T5)
Chain of USP16 (Q9Y5T5 whole entry, looked up): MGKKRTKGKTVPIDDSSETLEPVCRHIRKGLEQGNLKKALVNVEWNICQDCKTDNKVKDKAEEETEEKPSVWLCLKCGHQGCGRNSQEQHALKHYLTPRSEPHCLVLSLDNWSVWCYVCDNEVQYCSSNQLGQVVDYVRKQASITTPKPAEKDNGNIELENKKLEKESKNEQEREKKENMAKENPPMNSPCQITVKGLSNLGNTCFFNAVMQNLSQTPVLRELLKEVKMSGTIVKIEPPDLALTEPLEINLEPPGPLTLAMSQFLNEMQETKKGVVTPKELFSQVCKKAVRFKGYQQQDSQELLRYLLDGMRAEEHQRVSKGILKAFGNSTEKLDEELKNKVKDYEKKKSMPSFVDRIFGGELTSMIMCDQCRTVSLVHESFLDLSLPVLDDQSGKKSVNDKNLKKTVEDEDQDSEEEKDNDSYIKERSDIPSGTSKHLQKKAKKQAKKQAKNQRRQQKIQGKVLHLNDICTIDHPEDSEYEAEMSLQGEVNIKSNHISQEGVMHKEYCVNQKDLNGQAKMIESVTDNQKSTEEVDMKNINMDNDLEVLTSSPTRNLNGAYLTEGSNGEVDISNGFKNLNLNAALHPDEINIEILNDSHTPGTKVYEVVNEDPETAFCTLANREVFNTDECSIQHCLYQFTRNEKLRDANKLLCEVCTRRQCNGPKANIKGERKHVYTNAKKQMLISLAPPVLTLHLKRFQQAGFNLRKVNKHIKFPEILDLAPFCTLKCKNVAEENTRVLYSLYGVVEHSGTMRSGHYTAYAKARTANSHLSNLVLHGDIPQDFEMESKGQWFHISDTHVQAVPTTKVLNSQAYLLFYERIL
Method in brief: as §1

Measured: log2 ratio of Biotin-Ahx-Ub-VS probe labelling

CC1CN(c2ccc(NC(=O)CCl)cc2)CC(C)O1 (stereo not given)
inactive: OTUD6B -0.241 | OTUD7B -0.313 | PRPF8 0.0099 | PSMD7 -0.00447 | UCHL3 0.00853 | UCHL5 -0.366 | USP10 -0.118 | USP15 -0.153 | USP16 -0.987
active: UCHL1 -1.48
